AC50 and outcome data for 8 compounds are collected here from PubChem BioAssay (EPA / NIEHS).

A short description of test [1]: CCTE_Harrill_HTTr_Viability_PRF_DMEM_24hr: (Pilot) CCTE's 24-hour Cell Viability Assessment for the High-Throughput Transcriptomics (HTTr) Platform, in MCF-7 cells cultured in phenol red-free DMEM + 10% charcoal-stripped fetal bovine serum, Harrill Lab (AID 2283980). The essentials:
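MCF-7 cells in phenol red-free DMEM with 10% charcoal-stripped FBS, eight-point dilution series, 24 h exposure. Membrane integrity by propidium iodide exclusion with high content imaging; bidirectional fit vs DMSO.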

The nature of test [2]: CCTE_Harrill_HTTr_Apoptosis_DMEM_6hr: (Pilot) CCTE's 6-hour Apoptosis Assessment for the High-Throughput Transcriptomics (HTTr) Platform, in MCF-7 cells cultured in DMEM + 10% fetal bovine serum, Harrill Lab (AID 2283981). The essentials: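 Caspase-3/7 activation read by high content imaging with CellEvent Caspase 3/7 Green in MCF-7 cells (DMEM + 10% FBS), 6 h after dosing; eight-point dilution series. Bidirectional fitting relative to DMSO baseline.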

Test [3] can be described thus: CCTE_Harrill_HTTr_Apoptosis_DMEM_12hr: (Pilot) CCTE's 12-hour Apoptosis Assessment for the High-Throughput Transcriptomics (HTTr) Platform, in MCF-7 cells cultured in DMEM + 10% fetal bovine serum, Harrill Lab (AID 2283982). The procedure, abridged:
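MCF-7 cells in DMEM + 10% FBS, exposed 12 h to an eight-point dilution series; caspase-3/7 activation imaged with CellEvent Green. Bidirectional fit versus DMSO.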

Test [4] can be described thus: CCTE_Harrill_HTTr_Apoptosis_DMEM_24hr: (Pilot) CCTE's 24-hour Apoptosis Assessment for the High-Throughput Transcriptomics (HTTr) Platform, in MCF-7 cells cultured in DMEM + 10% fetal bovine serum, Harrill Lab (AID 2283983). The essentials: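 MCF-7 cells in DMEM + 10% FBS, eight-point dilution series, 24 h exposure. Caspase-3/7 activation imaged by high-content imaging with CellEvent Caspase 3/7 Green. Bidirectional curve fitting against DMSO baseline.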

Test [5] is described as follows: CCTE_Harrill_HTTr_Apoptosis_PRF_DMEM_6hr: (Pilot) CCTE's 6-hour Apoptosis Assessment for the High-Throughput Transcriptomics (HTTr) Platform, in MCF-7 cells cultured phenol red-free DMEM + 10% charcoal-stripped fetal bovine serum, Harrill Lab (AID 2283984). The essentials: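 MCF-7 cells in phenol red-free DMEM + 10% charcoal-stripped FBS, eight-point dilution series, 6 h exposure. Caspase-3/7 activation imaged by high-content imaging with CellEvent Caspase 3/7 Green; bidirectional fit versus DMSO baseline.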

Test [6] can be described thus: CCTE_Harrill_HTTr_Apoptosis_PRF_DMEM_24hr: (Pilot) CCTE's 24-hour Apoptosis Assessment for the High-Throughput Transcriptomics (HTTr) Platform, in MCF-7 cells cultured in phenol red-free DMEM + 10% charcoal-stripped fetal bovine serum, Harrill Lab (AID 2283986). The essentials: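 MCF-7 cells in phenol red-free DMEM with 10% charcoal-stripped FBS, exposed 24 h across an eight-point dilution series. Caspase-3/7 activation imaged with CellEvent Green by high content imaging; bidirectional fitting against DMSO.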

The next test relates to DIO1 (gene 1733). As to the kind of experiment: CCTE_GLTED_hDIO1: CCTE's human Deiodinase 1 (DIO1) Inhibition Assay, Great Lakes Toxicology and Ecology Division (GLTED) Lab (AID 2283987; active = hit-call score of the fitted dose curve at least 0.9, where 1 is the maximum;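 note: isolated human DIO1 enzyme in a cell-free setup rather than cells; enzyme activity read as free iodide liberated from substrate via Sandell-Kolthoff colorimetry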). The essentials: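 Steps: human DIO1 enzyme plus test chemical, 3 h incubation; free iodide then quantified in a second Sandell-Kolthoff step by absorbance. DMSO served as negative control and baseline.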

Test [7] in a line: CCTE_Simmons_MITO_inhib_resp_rate: CCTE's HepG2 Seahorse XF Respirometric Screening Assay at Inhibited Respiratory State [full ETC block], Simmons Lab (AID 2284006). The settings on record: actives raise or lower the signal. The essentials: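 Inhibited respiration was taken as HepG2 oxygen consumption after rotenone/antimycin A, which followed test-compound and FCCP injections. Chemicals were tested at seven final concentrations from 125 nM to 100 uM. Activity was fitted bidirectionally relative to DMSO.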

Test [8] can be described thus: CCTE_Simmons_MITO_viability: CellTiter-Glo Viability Assessment for CCTE's HepG2 Seahorse XF Respirometric Screening Assay [post-hoc], Simmons Lab (AID 2284007; active = hit-call score of the fitted dose curve at least 0.9, where 1 is the maximum;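 for AC50: cells exposed to chemical for 90 min before the ATP read; actives lower ATP signal relative to DMSO baseline meaning reduced viability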). The procedure, abridged: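 HepG2 cells; test chemical 7 conc. (125 nM–100 uM final) × 90 min; then luminescent ATP detection. DMSO vehicle. Positive control dichlone, 8 conc. from 10 nM to 100 uM final. Loss-of-signal endpoint.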
A general note: ATP-based viability assays read luminescence as a measure of living cells.

Test [9] is described as follows: CCTE_Shafer_MEA_acute_spike_number: CCTE's Neural Acute Assay for Total Number of Spikes, Shafer Lab (AID 2284008).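 For AC50: curve fitted for decrease in spike count so AC50 reflects inhibitors.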 The essentials: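 Rat cortical cultures, DIV 13/15, 37 C. 40 min baseline rec, cpd 0.03-40 uM, 40 min post-dose rec. Band-pass 300-5000 Hz, spike threshold 8x rms; % change in spike count per well, DMSO neg ctrl, loss-of-signal fit.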
Test [10] in a line: CCTE_Shafer_MEA_acute_firing_rate_mean: CCTE's Neural Acute Assay for Mean Firing Rate, Shafer Lab (AID 2284009).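 Note: analyzed for loss of signal so actives lower firing rate relative to DMSO.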 The essentials: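 Percent change in well-mean firing rate was derived from extracellular spikes detected at 8x rms noise (300-5000 Hz band-pass) before and after a 40-min compound exposure. Cultures were primary rat cortical neurons, tested at 0.03-40 uM.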
The nature of test [11]: CCTE_Harrill_HTTr_Viability_MCF7: CCTE's 6-hour Cell Viability Assessment for the High-Throughput Transcriptomics (HTTr) Platform, in MCF-7 cells cultured in DMEM + 10% fetal bovine serum, Harrill Lab (AID 2284010). The procedure, abridged: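 Viability measured through PI dye exclusion by high-content imaging at 6 h post-dosing.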
Test [12] can be described thus: CCTE_Harrill_HTTr_Apoptosis_MCF7: CCTE's 6-hour Apoptosis Assessment for the High-Throughput Transcriptomics (HTTr) Platform, in MCF-7 cells cultured in DMEM + 10% fetal bovine serum, Harrill Lab (AID 2284011). The procedure, abridged:
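Read-out: CellEvent Caspase 3/7 Green signal by high content imaging, gain-of-signal indicating apoptosis. MCF-7 cells, DMEM + 10% FBS, eight-point dilution series, 6 h exposure. Curves fitted bidirectionally relative to DMSO negative control.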

Test [13] in a line: CCTE_Harrill_HTTr_CellCount_MCF7: CCTE's Cell Proliferation Assessment for the High-Throughput Transcriptomics (HTTr) Platform, Harrill Lab (AID 2284012; active = hit-call score of the fitted dose curve at least 0.9, where 1 is the maximum;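 note: count of Hoechst-stained nuclei per well by high-content imaging in MCF-7 cells; cells exposed to compound for six hours; intended direction is loss of nuclei count meaning fewer cells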). The essentials:
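Nuclei counting (Hoechst, high content imaging) in MCF-7 after a 6 h treatment at eight concentrations. Activity fitted bidirectionally, DMSO as negative control.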

A short description of test [14]: CCTE_Shafer_MEA_acute_burst_number: CCTE's Neural Acute Assay for Single-Electrode Bursts, Shafer Lab (AID 2284013). The procedure, abridged:
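Spontaneous network activity of primary rat cortical neurons was recorded extracellularly on microelectrode arrays at 37 C, with 40-min periods before and during exposure to 0.03-40 uM compound on DIV 13 or 15.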

Test [15] can be described thus: CCTE_Shafer_MEA_acute_burst_duration_mean: CCTE's Neural Acute Assay for Mean Burst Duration, Shafer Lab (AID 2284014).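 Note: hits are decreases in mean burst duration relative to DMSO controls.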 The procedure, abridged: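 Read-out is the per-well percent change in mean burst duration (first to last spike within a single-electrode burst) between 40-min recordings before and after compound. Cultures were primary rat cortical neurons on MEAs, dosed at 0.03-40 uM on DIV 13 or 15.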

The nature of test [16]: CCTE_Shafer_MEA_acute_per_burst_spike_number_mean: CCTE's Neural Acute Assay for Average Number of Spikes Per Burst, Shafer Lab (AID 2284015).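 Note: hits are decreases in mean spikes per burst versus baseline.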 The procedure, abridged:
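Primary rat cortical neurons on 48-well MEA plates, treated on DIV 13 or 15 at 0.03-40 uM. Spontaneous activity recorded 40 min before and 40 min after compound at 37 C; percent change in mean spikes per single-electrode burst per well, fitted in the loss direction versus DMSO.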

Test [17] is described as follows: CCTE_Shafer_MEA_acute_interburst_interval_mean: CCTE's Neural Acute Assay for Mean Interburst Interval, Shafer Lab (AID 2284016).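 Note: percent change of mean interburst interval versus each well's own pre-dose baseline; curves fitted for decrease in interburst interval relative to DMSO.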 The procedure, abridged:
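Primary rat cortical neurons on 16-electrode MEA wells were recorded 40 min at baseline on DIV 13 or 15, then 40 min after compound (0.03-40 uM), at 37 C. Value is percent change in mean interburst interval per well, DMSO as negative control.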

Test [18] addresses Ratio of Nucleoli Translocation and Cytoplasm, AR (gene 367) (UniProt P10275). As to the kind of experiment: UPITT_HCI_U2OS_AR_TIF2_Nucleoli_Cytoplasm_Ratio_Antagonist: University of Pittsburgh U2OS Androgen Receptor-Transcriptional Intermediary Factor 2 (AR-TIF2) Antagonism High Content Imaging Assay for Ratio of Nucleoli Translocation and Cytoplasm (AID 2283999; active = hit-call score of the fitted dose curve at least 0.9, where 1 is the maximum;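 note: antagonists lower the DHT-driven ratio of nucleolar to cytoplasmic red signal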). The essentials:
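High-content imaging quantifies the red nucleolar:cytoplasmic fluorescence ratio in U2OS cells with AR-RFP and TIF2-GFP. Final concentrations are 20 uM (screen) or 0.195–50 uM (dose response), analysed against DHT as baseline.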

The target is the same in test [19]. As to the kind of experiment: UPITT_HCI_U2OS_AR_TIF2_Nucleoli_Cytoplasm_Ratio_Agonist: University of Pittsburgh U2OS Androgen Receptor-Transcriptional Intermediary Factor 2 (AR-TIF2) Agonism High Content Imaging Assay for Ratio of Nucleoli Translocation and Cytoplasm (AID 2284000; active = hit-call score of the fitted dose curve at least 0.9, where 1 is the maximum;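 note: hits raise the red nucleolar to cytoplasm ratio above vehicle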). The procedure, abridged: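 Read-out first: nucleolar-to-cytoplasm ratio of red (AR-RFP) signal, quantified by high-content imaging in U2OS cells co-expressing TIF2-GFP. Activity is scored as signal increase over DMSO. Single-point screening used 20 uM final (0.2% DMSO).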

Where “and” joins values, the source holds several entries; their conditions need not be identical. Equal entries are not always repeated. Inconclusive results are not listed. A structure can be active in one record and inactive in another. Calls of active or inactive are those of the source. Rule for the calls, unless noted: active = hit-call score of the fitted dose curve at least 0.9, where 1 is the maximum; inactive = score below 0.9.

Sequence of Ratio of Nucleoli Translocation and Cytoplasm, AR (gene 367) (P10275 whole entry, looked up): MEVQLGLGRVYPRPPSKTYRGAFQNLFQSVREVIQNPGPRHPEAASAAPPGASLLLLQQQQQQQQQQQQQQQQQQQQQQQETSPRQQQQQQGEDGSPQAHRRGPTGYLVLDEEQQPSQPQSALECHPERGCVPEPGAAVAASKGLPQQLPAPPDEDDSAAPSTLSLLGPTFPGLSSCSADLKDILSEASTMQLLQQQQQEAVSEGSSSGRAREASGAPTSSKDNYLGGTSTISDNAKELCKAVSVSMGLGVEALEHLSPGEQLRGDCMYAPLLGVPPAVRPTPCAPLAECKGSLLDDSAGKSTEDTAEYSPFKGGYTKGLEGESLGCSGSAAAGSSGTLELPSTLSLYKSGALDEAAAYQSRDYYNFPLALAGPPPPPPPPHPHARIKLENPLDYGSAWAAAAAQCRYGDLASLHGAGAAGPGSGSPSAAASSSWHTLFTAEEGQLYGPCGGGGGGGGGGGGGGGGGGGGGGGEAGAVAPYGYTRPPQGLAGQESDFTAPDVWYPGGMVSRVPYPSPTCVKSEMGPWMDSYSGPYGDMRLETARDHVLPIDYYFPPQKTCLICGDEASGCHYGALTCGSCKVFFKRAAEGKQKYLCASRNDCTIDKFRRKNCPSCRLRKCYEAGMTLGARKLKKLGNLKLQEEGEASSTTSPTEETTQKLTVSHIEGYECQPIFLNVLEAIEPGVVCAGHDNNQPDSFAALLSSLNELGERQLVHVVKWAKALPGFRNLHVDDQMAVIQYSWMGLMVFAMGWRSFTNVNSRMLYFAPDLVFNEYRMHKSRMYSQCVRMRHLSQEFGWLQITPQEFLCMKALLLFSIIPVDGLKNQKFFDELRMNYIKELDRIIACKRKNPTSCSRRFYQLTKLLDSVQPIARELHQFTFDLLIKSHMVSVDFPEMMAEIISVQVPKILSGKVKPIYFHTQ

The term AC50 denotes the concentration giving half of the maximal activity seen. As for `CC(C)CCCCCCc1ccc(O)cc1`, the half-maximal activity concentration (AC50) in test [1] was 64.3 µM (active); in test [3], 63.2 µM (active); in test [4], 77.5 µM (active); in test [6] it was 77.2 µM (active); with DIO1 (gene 1733), 49.4 µM (active); in test [9] it was 6.02 µM (active). For the same compound, the half-maximal activity concentration (AC50) in test [10] was 6.03 µM (active); in test [14], 6.34 µM (active); in [17], 7.29 µM (active). The result in [2], in test [5], in [7], in [8], in test [11] and in [12] was inactive. The result in test [13], in test [15] and in [16] was inactive.

Regarding `C=CCOC(Cn1ccnc1)c1ccc(Cl)cc1Cl` (stereo not given), the result in [1], in test [2], in test [3], in [4], in test [5] and in test [6] was inactive. Also, the call in test [7], in [8], in test [11], in test [12], in test [13] and in test [15] was inactive. The compound was called inactive in test [16] and in [17]. The AC50 in test [9] was 6.09 µM (active); in [10], 6.09 µM (active); in test [14], 3.97 µM (active).

Take `CN(C)C(=O)Nc1ccc(Cl)c(Cl)c1`: the result in test [18], in test [11], in test [12] and in test [13] was inactive.

As to `CCCCOC(=O)C(C)Oc1ccc(Oc2ccc(C(F)(F)F)cn2)cc1` (stereo not given), the result in test [7], in test [8], in test [11] and in test [12] was inactive.

For the compound `S=C(S)NCCNC(=S)S.[Mn+2].[S-]C([S-])=NCCN=C([S-])[S-].[Zn+2]`, in the test with DIO1 (gene 1733), the AC50 was 29.5 µM (active) and 50 µM (active). The outcome in [11], in test [12] and in [13] was inactive.

With `O=C(O)C1(C(=O)Nc2ccc(Cl)cc2Cl)CC1`, the outcome in [19], in test [7], in test [11], in [12] and in test [13] was inactive. For the same compound, the AC50 in [8] was 29.3 µM (active).

For `Cc1nn(C)c(Oc2ccccc2)c1C=NOCc1ccc(C(=O)OC(C)(C)C)cc1`, the result in [1], in test [2], in test [3], in test [4], in test [5] and in test [6] was inactive. Also, the result in test [18], in [7], in [8], in [11], in test [12] and in test [13] was inactive. Moreover, the call in test [15] was inactive. The AC50 in test [8] is 2.81 µM (active); in test [9] it was 0.00424 µM (active); in test [10], 0.00449 µM (active); in test [14], 0.003 µM (active); in [16], 3.08 µM (active); in test [17], 0.003 µM (active).

`N#CSCSc1nc2ccccc2s1`: the AC50 in [18] was 32.4 µM (active); in test [19], 12.8 µM (active); in test [16], 20 µM (active). In addition, the outcome in test [7], in [8], in test [9], in test [10], in test [11] and in [12] was inactive. Besides, the outcome in test [13], in test [14], in test [15] and in test [17] was inactive.
